# In ChEMBL document CHEMBL3988442, “University of Dundee, Small-Polar-MMV Screening Library” (2021):
# Among all 48,000 compounds or so, about 13,000 (27%) showed an effect of 50% or more. The list shows a part of the results.
# Test system: Wolbachia pipientis
# Assay: Anti-Wolbachia Cell-Based Screen
# Type: functional
# Set-up: scale not given: in the data most compounds retested in dose-response had high values
# Conditions: 5 µM
row,Compound,Percent Effect
1,CC(C)N(C)[C@@H]1CCN(c2ncccn2)[C@H]1Cc1ccncc1.O=C(O)C(F)(F)F.O=C(O)C(F)(F)F,-5.254%
2,CCCN(Cc1cccnc1)C(=O)C1CCCN(C)C1 (stereo unspecified),-0.4884%
3,CN(Cc1ccc(F)cc1)C(=O)CN1CCCC(Cn2cncn2)C1 (stereo unspecified),-5.404%
4,Cn1cc(C(=O)NC2CCCC2)c(-c2cccnc2)n1,1.647%
5,CCSCCn1cc(-c2ncc[nH]2)nn1,7.304%
6,Cc1nnc([C@@]23CCO[C@@H]2CCN(S(=O)(=O)c2ccccc2)C3)o1,90.56%
7,COc1c(C2CCCN2Cc2c(C)noc2C)c(C)nn1C (stereo unspecified),-0.2322%
8,Cc1ccccc1C(C)NC(=O)CN1CCN(Cc2cccs2)CC1 (stereo unspecified),6.89%
9,CS(=O)(=O)N1CCCC12CCCN(S(=O)(=O)c1cc(F)cc(F)c1)C2 (stereo unspecified),-5.366%
10,CS(=O)(=O)CCNC(=O)NCCc1cc2ccccc2o1,-10.03%
11,CCCC(=O)N(CCCN1CCOCC1)c1nc2c(Cl)cccc2s1.Cl,31%
12,COc1ccc(NC(=O)CCC2CCCN(S(=O)(=O)C3CC3)C2)cc1Cl (stereo unspecified),5.788%
13,O=c1cc(CN2CCCC2)nc2n1CCCN(CC1CCOCC1)C2,2.964%
14,Cc1nnc(CN2CCCC2c2ccc(C(C)(C)C)cc2)o1 (stereo unspecified),-26.52%
15,CC(C)N(C)CC(=O)N(C)C(c1cccc(F)c1)c1ccccn1 (stereo unspecified),102.7%
16,CSc1nnc(CC2CCN(C(=O)COc3cccnc3)CC2)n1C,8.261%
17,CCN(Cc1ccc(C#N)cc1F)C(=O)CN(C)CC(N)=O,-8.702%
18,Cc1cc(N2CCC(Cc3cccnc3)C2)ncn1 (stereo unspecified),84.65%
19,O=C(NCCN1CCCCCC1)c1cccc(Cl)c1Cl,-3.616%
20,O=C(NC1CC1)C1CCN(c2cccc(C(F)(F)F)n2)CC1,-5.657%
21,CCc1nc(NCCCOC)c2c(n1)c(C)nn2C,12.69%
22,CCNC(=O)NC(=O)CNc1cc(C#N)ccc1OCC,107.7%

row,Compound,Percent Effect
1,COc1ccc(S(=O)(=O)N2CCn3cnc(COCC4CC4)c3C2)cc1,-5.165%
2,Cc1nc(C#N)c(N2CCC(c3nc(-c4ccc(F)cc4)no3)CC2)o1,10.17%
3,CN1CCOC(C(=O)Nc2ccc3[nH]nnc3c2)C1 (stereo unspecified),3.877%
4,O=C(NC1CC1)N1Cc2[nH]nc(COc3cccnc3)c2C1.O=C(O)C(F)(F)F,-0.5105%
5,CCOc1cc(NC(=O)C2CC(=O)N(c3cccc(OC)c3)C2)ncn1 (stereo unspecified),-2.704%
6,Cc1nc(-c2ccc(S(=O)(=O)N3CCSC3)cc2)co1,-2.878%
7,Cc1cc(=O)n2ncnc2n1CC(O)c1ccccc1F (stereo unspecified),-9.153%
8,Cc1nc(CN2CCOCC3(CCCN(c4cnccn4)C3)C2)cs1.O=C(O)C(F)(F)F (stereo unspecified),-4.433%
9,COc1cc2[nH]c(=O)c(CN3CCCC3C)cc2c(OC)c1OC (stereo unspecified),-17.42%
10,Cc1cc(C)c2c(c1)C(NC(=O)CSc1nnc[nH]1)CCO2 (stereo unspecified),8.701%
11,O=C(CNC1(CCO)CCOCC1)Nc1ccc(F)cc1F,0.1585%
12,COCCCC1(CO)CCCN(CCc2ccccn2)C1 (stereo unspecified),15.21%
13,CN(C)Cc1ccnc(C2CCCN2Cc2cccc(F)c2F)n1 (stereo unspecified),111%
14,Cc1cc(N2CCC(NC(=O)CCC3CCCO3)CC2)nc(C)n1 (stereo unspecified),7.946%
15,O=C(O)C(F)(F)F.O=C([C@@H]1CC[C@@H]2[C@@H](CCN2c2ccncn2)O1)N1CCCCO1,117.6%
16,O=C(Nc1cnn(CCN2CCOCC2)c1)c1ccccc1O,-9.189%
17,NC(=O)CCn1ccc(NC(=O)c2ccc(Br)o2)n1,-16.68%
18,Cc1nc(-c2ccccc2)ccc1C(=O)N1CCn2c(C)nnc2C1,-4.566%
19,O=c1[nH]c(-c2ccncc2)ncc1-c1ccnc(NC2CC2)n1,114.3%
20,COCCn1cnc2ccc(NC(=O)c3ccc(OC)cc3)cc2c1=O,162.9%
21,CCC(NC(=O)C1CCN(S(C)(=O)=O)CC1)c1ccc(OC)c(C)c1 (stereo unspecified),-3.123%
22,O=C(O)C(F)(F)F.O=C(O)C(F)(F)F.c1cn2c(n1)CN(C1CCOCC1)CC(CN1CCCC1)C2 (stereo unspecified),-10.3%

row,Compound,Percent Effect
1,O=C(O)c1cc2c(nc1O)CC(c1cccs1)CC2=O (stereo unspecified),17.51%
2,CCCn1ncc2c(C(=O)Nc3n[nH]c(SC)n3)cc(C3CC3)nc21,6.515%
3,CN(C)C(=O)N1CCc2ccc(=O)[nH]c2CC1,-8.1%
4,O=C(OC1CCC1)c1ncccc1C(F)(F)F,-15.91%
5,CN(C)Cc1cnc(C2CN(C(=O)c3ccccc3Cl)CCO2)[nH]1 (stereo unspecified),174.9%
6,Cc1ccc(CN(C(=O)NCc2nnc3n2CCCCC3)C2CC2)o1,2.122%
7,Cn1cc(C2CCCN2C(=O)c2cn(-c3ccccc3)nn2)cn1 (stereo unspecified),82.94%
8,CC(=O)N1CC2(CCCN2Cc2ccc(Cl)cc2)Cc2ccccc21 (stereo unspecified),134.6%
9,Cc1nc(Cn2cc(I)cc(C)c2=O)oc1C,3.254%
10,O=C(NCCNc1ncccn1)N1CCc2ccccc2C1,8.02%
11,COc1cccc([C@H]2CN(C(=O)c3scc4c3CCCC4)C[C@@H]2N)c1,-10.32%
12,CCN(Cc1ccccc1)C(=O)CCN1CC(O)C1,89.96%
13,Cc1ccc(N2CC[C@@H]3[C@@H](CO[C@H]3CNC(=O)c3ccco3)C2)nn1,1.851%
14,CCN(CC)[C@@H]1CN(S(=O)(=O)c2cn(C)cn2)[C@@H]2CCCO[C@H]12,-3.081%
15,CC(=O)NCc1nc(Cc2cccc(Cl)c2)nn1C1CCN(C)CC1,14.05%
16,O=C(NCc1ccnc(-n2cccn2)c1)C1CC(=O)N(CC2CC2)C1 (stereo unspecified),153.4%
17,CCc1ccc(NC(=O)N2C[C@H]3C[C@H](C(=O)NC4CCC4)[C@@H](C2)O3)cc1,117.1%
18,CCc1cnc(CN(C)C(=O)NC2CCN(CC3CC3)C2)s1 (stereo unspecified),-7.872%
19,Cc1cc2nc(CO[C@H]3CN(C(=O)C4CC4)C[C@H]3F)[nH]c2cc1C,14.86%
20,N#Cc1ccc(N2CCC3(CC2)CC(N2CCOCC2)CO3)cc1.O=C(O)C(F)(F)F (stereo unspecified),99.84%
21,Cc1occc1C(=O)N1CCC2(CCN(Cc3ccccn3)C2=O)C1.O=C(O)C(F)(F)F (stereo unspecified),103.9%
22,CC(C)(C)c1nnc(CN2CCn3c(nnc3C3CC3)C2)o1,-1.017%

row,Compound,Percent Effect
1,O=C(c1cc(=O)[nH]c(=O)[nH]1)N1CCCCC1c1ccc(F)cc1 (stereo unspecified),-19.12%
2,CC(C)(C)c1nc(CN2CCCC(Cn3cncn3)C2)cs1 (stereo unspecified),5.475%
3,CN1C(=O)C(c2ccccc2)CC12CCN(CCN)CC2 (stereo unspecified),-103.7%
4,Cc1nc(CN2CCN(C(=O)c3sccc3C3CC3)CC2)cs1,-3.645%
5,CN(Cc1ccccc1)CC1CC2(CO1)CN(c1nncs1)C2 (stereo unspecified),4.017%
6,O=C(Cc1cccc(F)c1)NCCNS(=O)(=O)C1CCCC1,103.6%
7,O=C(NCCN1CCCC1)c1nc2c(o1)CN(C(=O)c1cccnc1)C2.O=C(O)C(F)(F)F.O=C(O)C(F)(F)F,-5.766%
8,COc1cc(OC)cc(C2(O)CCN(Cc3nc(C)c(C)o3)CC2)c1,-6.043%
9,Nc1nccnc1CC1CCCN(Cc2cccc3[nH]ccc23)C1 (stereo unspecified),126.9%
10,CCn1ccnc1CN1CCCN(C(=O)C2(C#N)CCCCC2)CC1,-5.352%
11,O=C(N1CCCO1)[C@]12COC[C@H]1CN(Cc1nccs1)C2.O=C(O)C(F)(F)F,-2.706%
12,O=C(NCCNc1ncccn1)N1CCN(Cc2cccnc2)CC1,-0.1396%
13,CNC(=O)c1ccc(CN(C)c2ccc(C(F)(F)F)cn2)cc1,22.77%
14,Cc1nc2ccccc2c(=O)n1Cc1nnnn1C1CC1,-4.17%
15,Cc1csc2c(C3CCCN(C(=O)CCn4cncn4)C3)nc(C)n12 (stereo unspecified),98.48%
16,CCC[C@@H]1CN(Cc2ccc(N(C)C)nc2)C[C@H]1N(C)C,-0.1894%
17,Cc1cc(=O)[nH]cc1C(=O)N1Cc2ccccc2N(C)CC1C (stereo unspecified),102.2%
18,CC(C)NC(=O)NCCCOC1CCOCC1,-1.893%
19,O=c1[nH]c(N2CCN(C3CC3)CC2)nc2c1cnn2-c1ccccc1,4.194%
20,Cn1nccc1-c1cnc2n1CCC21CCN(C(=O)C2(C)CC2)CC1,98.02%
21,COc1ccccc1CC1CCCN(CC(=O)N2CCOCC2)C1 (stereo unspecified),1.243%
22,CCN(CC(C)C#N)C(=O)CSc1ccc(C(F)(F)F)cn1 (stereo unspecified),-16%

row,Compound,Percent Effect
1,CC(C)C1Nc2ccccc2C(=O)N1CC(=O)Nc1nc2c(s1)CCC2 (stereo unspecified),128.1%
2,CC(=O)NC1CCCN(C(=O)c2ccc(Br)cc2O)C1 (stereo unspecified),-3.443%
3,CC(C)NC(=O)N1CC[C@H]2N(C)CC[C@@]2(C(=O)Nc2cccnc2)CC1,104%
4,CC(O)CN(C)S(=O)(=O)c1ccc(C#N)cc1F (stereo unspecified),-5.528%
5,Cc1nc(Cc2ccc(F)cc2)cc(C2COCCN2)n1.Cl (stereo unspecified),104.2%
6,O=C(O)C(F)(F)F.O=C(O)C(F)(F)F.O=C(O)C(F)(F)F.c1cncc(COCC2CN(Cc3cccnc3)Cc3ccnn3C2)c1 (stereo unspecified),11.05%
7,CCc1sc(C(=O)Nc2cnn(CCN(C)C)c2)cc1C,11.53%
8,Cc1ncc(CC(=O)N2CCCC(COc3ccccc3F)C2)c(=O)[nH]1 (stereo unspecified),16.93%
9,O=C(NC1CC1)N1CCOC2(CCCN(c3cccc(F)c3)C2)C1 (stereo unspecified),-2.504%
10,O=C(O)C(F)(F)F.c1cnc(NCc2nnn3c2CN(CC2CC2)CCC3)nc1,97.82%
11,Nc1nccnc1C1CN(C(=O)COc2cccnc2)CCO1 (stereo unspecified),107.6%
12,CC(C)OCCS(=O)(=O)c1ccccc1C#N,-1.71%
13,Cc1ccc(CN2Cc3cnn(C)c3C(COCC3CC3)C2)o1 (stereo unspecified),20.07%
14,O=C(NCCn1nc(-n2cncn2)ccc1=O)c1ccc(F)cc1F,119.8%
15,COC1CCN(CCNc2ncc(Br)cc2C)CC1,16.05%
16,CN(CC1(O)CCCN(c2ccccn2)C1)C(=O)Cc1ccsc1 (stereo unspecified),-7.252%
17,Cc1ccc2c(ccn2CC(=O)NC[C@@H]2CCCN3CCCC[C@H]23)c1,4.302%
18,CCN1CCCc2cc(CN3CCc4nc(C)[nH]c(=O)c4C3)ccc21,122.7%
